KCNQ2 inh: rat KCNQ2 potassium channel inhibitors, primary screen, cell-based, CHO-K1, FluxOR thallium flux, B-score; Potassium voltage-gated channel subfamily KQT member 2 (Rattus norvegicus), O88943; 20 min; hits give low values; B-score at 10 µM; 310,000 tested, 1.1% active; AID 2156, 2009;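 active means fluorescence ratio B-score at most minus 3 library SDs, with starting brightness B-score within 2 library SDs, cut at about -5.5 in these data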
Target sequence (O88943 whole entry, looked up): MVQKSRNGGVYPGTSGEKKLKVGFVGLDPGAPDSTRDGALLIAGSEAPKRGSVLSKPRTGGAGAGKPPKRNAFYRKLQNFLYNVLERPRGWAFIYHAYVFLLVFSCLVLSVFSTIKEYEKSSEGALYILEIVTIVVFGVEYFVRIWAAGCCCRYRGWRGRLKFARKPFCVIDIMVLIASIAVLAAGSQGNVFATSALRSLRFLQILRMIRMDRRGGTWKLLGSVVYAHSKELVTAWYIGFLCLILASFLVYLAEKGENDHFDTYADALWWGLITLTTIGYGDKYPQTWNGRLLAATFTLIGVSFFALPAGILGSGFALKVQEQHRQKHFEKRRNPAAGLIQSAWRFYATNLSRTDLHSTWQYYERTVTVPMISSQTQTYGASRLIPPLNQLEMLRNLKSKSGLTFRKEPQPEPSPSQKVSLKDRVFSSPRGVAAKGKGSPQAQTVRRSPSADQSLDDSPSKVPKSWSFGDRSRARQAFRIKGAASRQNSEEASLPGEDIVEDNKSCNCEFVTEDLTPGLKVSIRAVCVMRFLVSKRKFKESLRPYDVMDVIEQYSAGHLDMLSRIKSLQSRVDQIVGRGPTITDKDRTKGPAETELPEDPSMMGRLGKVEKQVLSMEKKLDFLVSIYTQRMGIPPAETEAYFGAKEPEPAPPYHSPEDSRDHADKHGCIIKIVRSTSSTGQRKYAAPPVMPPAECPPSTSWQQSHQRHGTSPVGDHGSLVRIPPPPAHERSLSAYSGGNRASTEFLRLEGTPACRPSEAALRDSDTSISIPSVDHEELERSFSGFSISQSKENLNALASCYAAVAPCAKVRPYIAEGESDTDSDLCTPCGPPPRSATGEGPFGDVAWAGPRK
KCNQ2 pot: potentiators of rat KCNQ2 potassium channel; B-score at 10 µM; Potassium voltage-gated channel subfamily KQT member 2 (Rattus norvegicus), O88943; AID 2239, 2010; 310,000 tested, 0.54% active; CHO-K1 KCNQ2, FluxOR thallium flux fluorescence; hits give high values;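 active means fluorescence ratio B-score at least 3 SD of library B-scores, with initial fluorescence B-score within 3 of them, cut at about 5.3 in these data; same plate scores as AID 2156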;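 further: B-score of peak minus minimum over baseline fluorescence ratio after K+ and Tl+ stimulus; positive B-score means potentiation of KCNQ2 with more thallium influx and brighter signal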
KCNQ2 block conf: rat KCNQ2 potassium channel inhibitors, confirmation, cell-based, thallium flux | activity change, negative = inhibition, % at 10 µM | KCNQ2-expressing cells, inhibition; hits give low values | 1,000 tested, 57% active | shares compounds with KCNQ2 inh | AID 493025, 2011
KCNQ1 spec: human KCNQ1 channel inhibition, counter-screen for KCNQ2 inhibitor project, cell-based, FluxOR thallium flux | shares compounds with KCNQ2 inh | KCNQ1-expressing cells, FluxOR thallium flux fluorescence; hits give low values | activity change, negative = inhibition, % at 10 µM | 1,000 tested, 15% active | AID 493026, 2011;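 active means activity change at least 3 SD of negative controls below their mean in both duplicate wells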;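 further: CHO cells stably transfected with KCNQ1 and depolarized by potassium stimulus; peak minus minimum fluorescence over baseline after thallium addition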
CHO parental ctr: thallium flux change in parental CHO cells, counter-screen for KCNQ2 inhibitor project | shares compounds with KCNQ2 inh | hits give low values | activity change, % at 10 µM | 1,000 tested, 14% active
KCNQ2 inh confirm: rat KCNQ2 channel inhibitors, confirmation, cell-based, automated patch clamp, single concentration. shares compounds with KCNQ2 inh. KCNQ2-expressing cells, automated patch clamp current. calls only at 10 µM. 550 tested, 49% active
Kir21 conf inh: mouse Kir2.1 channel blockers, retest, confirmation, cell-based, FluxOR thallium flux, duplicate. shares compounds with KCNQ2 pot. Kir2.1-expressing cells, FluxOR thallium flux fluorescence; hits give low values. Tl flux remaining, % of negative control (hits give low values), % at 10 µM. 2,300 tested, 41% active. AID 2032, 2009;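 active means Primary-screen hit whose thallium flux fell at least 3 control SD below untreated wells in both duplicates, with normal baseline fluorescence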
HEK293 ctr: counter-screen for Kir2.1 inhibitors: effect in parental HEK293 cells; shares compounds with KCNQ2 pot; FluxOR thallium flux fluorescence; 0% = unstimulated blank wells; FluxOR signal as % of negative control (100 = no effect), % at 10 µM; 2,300 tested, 19% active;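 active means dye signal at least 3 control SD above or below untreated wells in both duplicates, raw fluorescence within 3, either direction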;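 further: percent is based on the flux ratio of peak minus minimum fluorescence over baseline F0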
Kir2-1 sel: mouse Kir2.1 channel activation off-target, confirmation, selectivity assay for KCNQ2 potentiator project, cell-based, HEK293, FluxOR thallium flux | shares compounds with KCNQ2 pot | HEK293 Kir2.1, FluxOR thallium flux fluorescence | activity over 3SD threshold, % at 10 µM | 1,200 tested, 2% active;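 active means fluorescence ratio rise of at least 3 SD above the vehicle-control mean, seen in both replicates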
A number is an active result; – = inactive; · = not tested or not shown; + = active, no number. An excerpt weighted towards active compounds, which were near 1.6% of everything screened. Unless noted, how the calls were made is not given here.

SMILES | KCNQ2 inh | KCNQ2 pot | Kir21 conf inh | HEK293 ctr | others
CSc1ncc(Cl)c(C(=O)Nc2nnc(SC)s2)n1 | – | – | · | ·
CN1c2ccccc2C(C)(C)[C@]12C=Cc1cc(O)ccc1O2 | -9.5 | – | – | – | KCNQ2 block conf=-34%;KCNQ1 spec=–;CHO parental ctr=–;KCNQ2 inh confirm=–
O=C(CSc1nncs1)N1c2ccccc2Sc2ccccc21 | – | – | · | ·
O=[N+]([O-])c1cccc(-c2csc(Nc3ccccc3)n2)c1 | – | – | – | –
COc1ccc(S(=O)(=O)n2nc(C)c(S(=O)(=O)N3CCOCC3)c2C)cc1OC | – | – | · | ·
CSc1nc(Cl)c(Cc2ccc(OCC(C)C)cc2)c(N2CCOCC2)n1 | -6.8 | – | · | · | KCNQ2 block conf=-24%;KCNQ1 spec=–;CHO parental ctr=–;KCNQ2 inh confirm=–
OCCNc1nc(Nc2ccc(Br)cc2)nc2ccccc12 | -12 | – | 30% | – | KCNQ2 block conf=-26%;KCNQ1 spec=–;CHO parental ctr=–;KCNQ2 inh confirm=–
CCCCn1c(NCc2ccc3c(c2)OCO3)nc2ccccc21 | -8.51 | – | · | · | KCNQ2 block conf=-33.0%;KCNQ1 spec=–;CHO parental ctr=–;KCNQ2 inh confirm=+
COC(=O)[C@H](CC(C)C)NC(=O)NCc1ccc(Cl)cc1 | – | · | · | ·
O=C(c1cnsn1)N1CCCC(Nc2ccc(F)c(F)c2)C1 (stereo not given) | – | – | · | ·
Cc1cccc(-c2noc(CN(C)S(=O)(=O)c3cc(Cl)ccc3Cl)n2)c1 | -11 | – | · | · | KCNQ2 block conf=–;KCNQ1 spec=–;CHO parental ctr=–
Cc1c(C)n(C)c2ccc(C(=O)N3CCN(c4ccccc4)CC3)cc12 | – | · | · | ·
Nc1c(C(=O)c2ccc(Br)cc2)oc2ccccc12 | – | – | · | ·
O=C(N/N=C/c1cc(Br)cc(Br)c1O)c1ccncc1 | – | – | · | ·
CCCCn1c(=N)n(CC(O)COc2ccc(C)cc2)c2ccccc21 (stereo not given) | – | · | · | ·
N=c1c2c(-c3ccccc3)c(-c3ccccc3)n(Cc3ccccc3)c2ncn1CCO | -7.5 | – | 38% | 63% | KCNQ2 block conf=–;KCNQ1 spec=–;CHO parental ctr=–
COc1ccc(C2C(C(=O)NCc3ccccn3)CCC(=O)N2c2cc(OC)c(OC)c(OC)c2)cc1 (stereo not given) | – | · | · | ·
NC(N)=N/N=C/c1ccc(OCc2ccc(Cl)cc2)cc1 | -9.6 | – | – | 76% | KCNQ2 block conf=-37%;KCNQ1 spec=–;CHO parental ctr=–;KCNQ2 inh confirm=+
Cc1ccc(C(=O)c2no[n+]([O-])c2C(=O)c2ccc(C)cc2)cc1 | -9.7 | – | 70% | 62% | KCNQ2 block conf=-28%;KCNQ1 spec=–;CHO parental ctr=–;KCNQ2 inh confirm=–;Kir2-1 sel=–
O=C(N/N=C/c1cccc(Oc2ccccc2)c1)c1cccc(O)c1 | – | · | 74% | –
CC(C)C(=O)NNC(=O)c1csc(-c2cccs2)n1 | – | – | · | ·
O=C1ON=C(c2ccccc2)/C1=C\c1ccco1 | – | · | · | ·
COc1ccc(NC(=O)c2nn(C34CC5CC(CC(C5)C3)C4)cc2[N+](=O)[O-])cc1 | – | – | · | ·
CCOc1ccc(S(=O)(=O)N2CCN(c3ccccc3OC)CC2)c2cccnc12 | – | · | · | ·
CC(C)C(NC(=O)c1ccc(F)cc1)C(=O)Nc1cccnc1 (stereo not given) | – | · | · | ·
SMILES | KCNQ2 inh | KCNQ2 pot | Kir21 conf inh | HEK293 ctr | others
COc1ccc(/C=C2\SC(=S)N(N3CCOCC3)C2=O)c(OC)c1 | – | · | · | ·
O=C1OC(CO)CN1Cc1ccccc1 (stereo not given) | – | · | · | ·
COC(=O)c1ccc(N2CCS(=O)(=O)CC2)cc1 | – | · | · | ·
CSc1ccccc1NC(=O)c1noc(C)c1[N+](=O)[O-] | – | – | · | ·
COc1ccccc1OCC(=O)Nc1cc(Cl)ccc1Oc1ccccc1 | -10 | – | · | · | KCNQ2 block conf=-32%;KCNQ1 spec=-35%;CHO parental ctr=-30%;KCNQ2 inh confirm=+
O=S(=O)(c1ccc(Cl)cc1)N1CCN(S(=O)(=O)N2CCCCCC2)CC1 | – | · | · | ·
O=C(N=NC(=O)c1ccc2c(O)n(CC3CCCO3)c(O)c2c1)c1cccnc1 (stereo not given) | – | – | · | ·
O=C(CN(Cc1ccco1)C(=O)Cn1nnc(-c2ccc(F)cc2)n1)NC1CCCC1 | – | – | · | ·
O=C(Nc1ccccc1)c1cc(S(=O)(=O)N2CCSCC2)ccc1Cl | – | · | · | ·
CC(C)=CCc1c(O)ccc2c1OC(c1ccc(O)c(O)c1)CC2=O (stereo not given) | -8.7 | – | 54% | – | KCNQ2 block conf=–;KCNQ1 spec=–;CHO parental ctr=–
CSc1ccc(CN2CCC(Cc3ccccc3)CC2)cc1 | – | · | 18% | –
CCC(=O)NC(C)C(c1cccs1)N1CCN(c2ccccc2)CC1 (stereo not given) | – | – | · | ·
CCCC(=O)NCCc1nc2cc([N+](=O)[O-])ccc2n1C | – | – | · | ·
CSc1ccc(S(=O)(=O)NCCOc2ccccc2C)cc1 | – | · | · | ·
CCCCCCCNC(=O)C1(CC2CC(c3cccc(Br)c3)=NO2)CCNCC1 (stereo not given) | -8.6 | – | 37% | – | KCNQ2 block conf=-42%;KCNQ1 spec=-43%;CHO parental ctr=-45%;KCNQ2 inh confirm=+
COc1ccccc1C(=O)Nc1c(-c2ccccc2)nc2ccccn12 | -7.32 | – | · | · | KCNQ2 block conf=–;KCNQ1 spec=–;CHO parental ctr=–
CN(C)c1cccc(C(=O)N2CCCC(CCC(=O)NCc3ccccc3F)C2)c1 (stereo not given) | – | · | · | ·
CCOc1ccc(OCCC(=O)NNC(=O)c2ccccc2Cl)cc1 | – | – | · | ·
Cc1cccc(-c2cc(C(=O)Nc3ccc4c(c3)OCCO4)c3ccccc3n2)c1 | – | · | · | ·
Cc1ccc(Sc2c(C#N)c(-c3ccccc3)nn2C)cc1 | -8.5 | – | · | · | KCNQ2 block conf=–;KCNQ1 spec=–;CHO parental ctr=–
Oc1ccc(/C=N/N2CCN(C3c4ccccc4-c4ccccc43)CC2)c(O)c1 | – | · | · | ·
S=c1[nH]nc(-c2ccncc2)n1/N=C/c1cn(-c2ccccc2)nc1-c1ccccc1 | – | · | · | ·
COc1ccc(C(=O)NC(=S)Nc2ccc(S(N)(=O)=O)cc2)cc1 | – | – | · | ·
COc1ccccc1NC(=O)N(Cc1ccco1)Cc1cc2ccc(C)c(C)c2[nH]c1=O | – | · | · | ·
COc1ccc(CC(=O)NCC(=O)NCc2cc(=O)n(C)c(=O)n2C)cc1 | – | – | · | ·

Screening data from PubChem BioAssay.
